Test results as given in ChEMBL document CHEMBL4888484, “Replenishing the malaria drug discovery pipeline: Screening and hit evaluation of the MMV Hit Generation Library 1 (HGL1) against asexual blood stage Plasmodium falciparum ,using a nano luciferase reporter read-out” (2022).
Screen size: about 4,800 compounds; about 420 (8.8%) showed an effect of 50% or more. The sample as a whole holds a higher share of strong results than the screen did.

These compounds were tested on Plasmodium falciparum (assay: Confirmatory screen in NF54 nanoGlo assay, in single point, at 2uM, 72h). Settings: timepoint 72 hour.
Assay type: functional, Erythrocyte
In the case of `COc1ccc([C@H](C(=O)Nc2ccc(N(C)C)cc2)N(Cc2ccccc2)C(=O)Cc2ccccc2)cc1OC`, the “% Inhibition” value is reported as -4%.
With `Cc1ccc(C(F)(F)C(=O)NCCC(=O)NS(C)(=O)=O)cc1` the “% Inhibition” value was 49%.
In the case of `CN1CCC(NCC[C@@H](Cc2ccccc2Cl)c2ccc(Cl)cc2)CC1`, the “% Inhibition” value is reported as 82%.
With `CC(C)N(CCCNC(=O)c1cnn2c3c(cnc12)CCCCCC3)Cc1ccccc1` the “% Inhibition” value was 0%.
For `Cc1cccc(OCc2nn3c([C@H]4CCCN(S(C)(=O)=O)C4)nnc3s2)c1`, the “% Inhibition” value was -6%.
`Cc1noc2nc(C3CC3)cc(C(=O)N3CCC[C@H](C)CC3)c12` was tested, and the “% Inhibition” value was -11%.
In the case of `COc1cc(OC)c(NC(=O)[C@H]2CCCN(c3nc4ccccc4[nH]c3=O)C2)cc1Cl`, the “% Inhibition” value is reported as -2%.
`Cc1cc(=O)[nH]c(N2CCCCCC2)n1` was tested, and the “% Inhibition” value was -2%.
With `Cn1ccnc1[C@@H](NC(=O)c1ccnn1C(F)F)C(C)(C)CO` the “% Inhibition” value was -2%.
In the case of `COCCCn1c(NS(=O)(=O)c2ccccc2)c(S(=O)(=O)c2ccc(C)cc2)c2nc3ccccc3nc21`, the “% Inhibition” value is reported as 61%.
In the case of `Cc1nnc(Cn2ncnc2-c2ccccc2Cl)o1`, the “% Inhibition” value is reported as -3%.
For `CCc1cc(N2C[C@@H]3NC(=O)CN(C)Cc4ccc(OC)c(c4)Oc4cccc(c4)CO[C@H]3C2)nc(N(C)C)n1`, the “% Inhibition” value was 60%.
For `NC(=O)C1CCN(CCC(=O)N2CCc3cc4ccc3[C@@H]2c2cccc(c2)OCCCNC(=O)c2cc(ccc2O)O4)CC1`, the “% Inhibition” value was 96%.
In the case of `Fc1cnc(OC2Cc3ccccc3C2)nc1`, the “% Inhibition” value is reported as 57%.
With `Cc1ccccc1CNC(=O)[C@H]1CCCN(c2nc3cccnc3n(Cc3ccccc3)c2=O)C1` the “% Inhibition” value was -6%.
With `O=C(Nc1ccc(OC(F)F)cc1)c1cc(C2CC2)nc2c1c(C1CC1)nn2-c1ccccc1` the “% Inhibition” value was -7%.
For `CCCCC[C@H](C)NC(=O)CCC(=O)Nc1cccnc1`, the “% Inhibition” value was -11%.
In the case of `CC1(C)Oc2ccc(S(=O)(=O)NC3CCCCC3)cc2NC1=O`, the “% Inhibition” value is reported as -8%.
For `Cc1ccccc1CNC(=O)CN(C(C)C)C1CCOCC1`, the “% Inhibition” value was 21%.
`O=C(Nc1cnc(-n2ccnc2)nc1)C(c1ccccc1)c1ccccc1` was tested, and the “% Inhibition” value was 36%.
In the case of `O=C(c1ccccc1)c1ccc(O)c(CN2CCCN(c3ccc(C(F)(F)F)cn3)CC2)c1O`, the “% Inhibition” value is reported as 79%.
`CN1CCC(N2CCN(Cc3ccc4cc(O)ccc4c3)CC2)CC1` was tested, and the “% Inhibition” value was 46%.
In the case of `c1ccc(C[C@]2(c3ccccc3)CCNC2)cc1`, the “% Inhibition” value is reported as 1%.
In the case of `CCN(CC)[C@H](CNC(=O)C1=NN(C)C(=O)CC1)Cc1ccccc1`, the “% Inhibition” value is reported as 2%.
`C[C@@H](C1CC1)N(C)S(=O)(=O)Cc1cc(Cl)cc(Cl)c1` was tested, and the “% Inhibition” value was -3%.
For `CC(=O)Nc1ccc(NC(=O)CN2CCCN(c3cncc(F)c3)CC2)cc1`, the “% Inhibition” value was -1%.
In the case of `C=CCNC(=O)c1cc(Br)cc(Br)c1OC`, the “% Inhibition” value is reported as 6%.
With `CC(C)N(C(=O)c1cc(O)nc2ccccc12)C1CC1` the “% Inhibition” value was -2%.
With `Cc1ccc(NC(=O)Cn2cnc3nc(N(C)Cc4ccccc4)sc3c2=O)c(Br)c1` the “% Inhibition” value was -14%.
In the case of `COc1ccccc1C(=O)Nc1ccc(N2CCCN(C)CC2)cc1C(=O)O`, the “% Inhibition” value is reported as -12%.
For `Cc1ccc(CC[C@H]2Nc3ccccc3C(c3ccccc3)(c3ccccc3)O2)o1`, the “% Inhibition” value was 74%.
`O=C(Nc1[nH]c(=O)ncc1F)c1cccc2ccccc12` was tested, and the “% Inhibition” value was 84%.
With `CCc1ccc(CN2C(=O)c3c(C(=O)OC)ncn3C[C@@]2(C)C(=O)NC2CCCC2)cc1` the “% Inhibition” value was -6%.
In the case of `COc1ccc([C@H](CNC(=O)c2ccccc2)N2CCC(c3ccccc3)=N2)cc1`, the “% Inhibition” value is reported as -3%.
In the case of `Cc1nc2c(-c3ccco3)nc(=O)n(CC(=O)Nc3cccc4ccccc34)c2s1`, the “% Inhibition” value is reported as -8%.
For `Cc1ccc2c(c1)c1c(n2S(=O)(=O)c2ccc(C(C)(C)C)cc2)CCCN(C)C1`, the “% Inhibition” value was 76%.
In the case of `C=CCCCNc1ccc(C(N)=O)c(F)c1`, the “% Inhibition” value is reported as -1%.
For `Cc1nc2cc3c(cc2n1CC(=O)Nc1ccc(Cl)cc1)OCCCO3`, the “% Inhibition” value was -4%.
For `O=C(NCc1cccc(F)c1)[C@H]1CCCN(c2nc3ccccc3n(Cc3ccccc3)c2=O)C1`, the “% Inhibition” value was 5%.
For `Cc1cc2nc(C)c3c(n2n1)N(Cc1ccccc1Cl)CC3`, the “% Inhibition” value was -2%.
`c1cc(-c2cn3c(COc4ccc5c(c4)OCO5)nnc3s2)ccn1` was tested, and the “% Inhibition” value was 3%.
In the case of `Cc1ccccc1S(=O)(=O)NCc1nnc(C(=O)Nc2ccc(F)cc2F)s1`, the “% Inhibition” value is reported as -5%.
For `C[C@]1(C(=O)O)Nc2ccccc2-c2nc(=O)c(-c3ccccc3)nn21`, the “% Inhibition” value was -2%.
For `COCc1cc2nn(CC(=O)Nc3ccc(F)cc3C)c(=O)n2c(-c2ccccc2)n1`, the “% Inhibition” value was -15%.
`CCN1c2cc(C(=O)Nc3ccc(OC)cc3OC)ccc2C(=O)N2CCCC[C@H]21` was tested, and the “% Inhibition” value was 8%.
`O=C1CCCC1C(c1ccccc1)N(C1=NS(=O)(=O)c2ccccc21)c1ccccc1` (stereo unspecified) was tested, and the “% Inhibition” value was -10%.
`COc1ccc(-n2nnnc2[C@@H](NCCc2c[nH]c3ccccc23)C(C)C)cc1` was tested, and the “% Inhibition” value was -1%.
In the case of `Cc1cc(C)cc(NC(=O)CCn2c(=O)cc(C(F)(F)F)c3cn(C(C)C)nc32)c1`, the “% Inhibition” value is reported as -14%.
In the case of `COCCN(CC1CN(Cc2ccccc2OC)CC1c1ccccc1OC)C(=O)COC` (stereo unspecified), the “% Inhibition” value is reported as -2%.
In the case of `NCc1ccc(O)c(Br)c1`, the “% Inhibition” value is reported as 2%.
With `CC(C)(C)C(=O)NCCNC(=O)c1ccccn1` the “% Inhibition” value was 8%.
With `Cc1cc(C)c(NC(=O)c2nnn(CC(=O)NCc3ccc(F)cc3)c2C)c(C)c1` the “% Inhibition” value was -9%.
`CCCCN1C(=O)[C@H]2[C@H]([C@H](O)c3ccc(Cl)cc3)N[C@@]3(C(=O)Nc4ccccc43)[C@H]2C1=O` was tested, and the “% Inhibition” value was 25%.
For `Cc1cc(CN2C(=O)NC3(CCCCC3)C2=O)no1`, the “% Inhibition” value was -4%.
In the case of `COc1cccc(C(=O)N2CCC3(CC2)C[C@@H](OCc2ccccc2)CCO3)c1`, the “% Inhibition” value is reported as -3%.
For `CCCN1C(=O)c2ccccc2N2C(=O)CC[C@@]12C(=O)Nc1ccccc1`, the “% Inhibition” value was 91%.
With `Cc1ccc(Cn2c(=O)c(N3CCC[C@H](C(=O)NCc4ccccc4F)C3)nc3ccccc32)cc1` the “% Inhibition” value was -4%.
`CCn1nccc1CN(C)C(=O)c1cc(C)c(C)s1` was tested, and the “% Inhibition” value was 5%.
With `Cc1nc2c(sc(=S)n2-c2ccc(Cl)c(Cl)c2)c(=O)[nH]1` the “% Inhibition” value was -2%.
In the case of `COc1c(O)ccc2c(=O)c3c(O)cc(O)c(OC)c3n(C)c12`, the “% Inhibition” value is reported as -3%.
With `C[n+]1ccccc1/C=C/c1c[nH]c2ccccc12` the “% Inhibition” value was 90%.
With `CCOC(=O)CCn1cc(F)c(=O)[nH]c1=O` the “% Inhibition” value was 77%.
With `CCN(CCc1ccncc1)S(=O)(=O)c1ccc(N2C(=O)CCS2(=O)=O)cc1C` the “% Inhibition” value was 6%.
For `COC(=O)c1cccc(C#Cc2cccc(NC(=O)c3cnc(C)cn3)c2)c1`, the “% Inhibition” value was -19%.
In the case of `COc1cccc(C2=NS(=O)(=O)N(C)C(C(=O)N3CCC(C(N)=O)CC3)=C2)c1`, the “% Inhibition” value is reported as 20%.
For `CCCNC(=O)C1=Cc2ccccc2OC=C1`, the “% Inhibition” value was -9%.
